Several values for one entry are separate records, joined by “and”; a condition that tells them apart may be missing. Equal values may be shown once. The campaign covered roughly 5,500 compounds. About 2,000 (36%) were called active. Inconclusive results (about 18%) are left out. Cut-off read from the data, not from the text of the source: active = normalized growth mostly below about 0.91 (no sharp cut-off); inconclusive = no clear call, values can overlap the other calls; inactive = mostly above about 0.92. The list shows a part of the results.
Test: chemical genetic growth profiling, strain panel (AID 1159580);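 note: tested at 20 µM; growth read once vehicle control cultures reached saturation at 30 °C; 1 = growth at the plate median or of vehicle wells; lower values mean less growth of the strain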
Details: S. cerevisiae deletion strains, growth OD

Measured: normalized growth

COc1cc2c(cc1OC)C(=O)OC2
inactive: locus YAL013W, strain DEP1, active compounds read low 1 | locus YAL021C, strain ccr4, active compounds read low 0.998 | locus YAL026C, strain drs2, active compounds read low 1.01 | locus YAL030W, strain snc1, active compounds read low 0.981 | locus YBL061C, strain skt5, active compounds read low 0.988 | locus YBR009C, strain hhf1, active compounds read low 0.992 | locus YBR021W, strain FUR4, active compounds read low 0.999 | locus YBR023C, strain chs3, active compounds read low 0.993 | locus YBR171W, strain sec66, active compounds read low 0.998 | locus YBR229C, strain ROT2, active compounds read low 1.01 | locus YBR231C, strain swc5, active compounds read low 0.98 | locus YBR279W, strain paf1, active compounds read low 0.997 | locus YCL011C, strain gbp2, active compounds read low 0.99 | locus YCL016C, strain dcc1, active compounds read low 0.987 | locus YCL029C, strain bik1, active compounds read low 1.01 | locus YCL061C, strain MRC1, active compounds read low 0.999 | locus YCL069W, strain vba3, active compounds read low 1 | locus YCR088W, strain abp1, active compounds read low 0.994 | locus YDL005C, strain med2, active compounds read low 0.988 | locus YDL035C, strain GPR1, active compounds read low 1.02 | locus YDL040C, strain nat1, active compounds read low 0.985 | locus YDL074C, strain BRE1, active compounds read low 0.985 | locus YDL101C, strain DUN1, active compounds read low 1.01 | locus YDL134C, strain PPH21, active compounds read low 0.999 | locus YDL185W, strain tfp1, active compounds read low 1.01 | locus YDL192W, strain arf1, active compounds read low 1 | locus YDR001C, strain nth1, active compounds read low 1.01 | locus YDR069C, strain doa4, active compounds read low 0.994 | locus YDR101C, strain arx1, active compounds read low 0.994 | locus YDR137W, strain rgp1, active compounds read low 0.967 | locus YDR150W, strain NUM1, active compounds read low 1 | locus YDR159W, strain sac3, active compounds read low 1.01 | locus YDR162C, strain NBP2, active compounds read low 0.985 | locus YDR195W, strain ref2 1 | locus YDR297W, strain sur2, active compounds read low 0.998 | locus YDR318W, strain mcm21, active compounds read low 1.02 | locus YDR334W, strain swr1, active compounds read low 0.976 | locus YDR335W, strain msn5, active compounds read low 1 | locus YDR388W, active compounds read low 1.01 | locus YDR392W, strain spt3, active compounds read low 0.997 | locus YDR502C, strain sam2, active compounds read low 0.983 | locus YEL003W, strain gim4, active compounds read low 0.999 | locus YEL037C, strain rad23, active compounds read low 0.994 | locus YEL061C, strain CIN8 (second series), active compounds read low 1.01 | locus YEL061C, strain CIN8, active compounds read low 1 | locus YER015W, strain faa2, active compounds read low 0.988 | locus YER016W, strain bim1, active compounds read low 0.999 | locus YER110C, active compounds read low 1.01 | locus YER111C, strain swi4, active compounds read low 0.996 | locus YER155C, strain BEM2 (second series), active compounds read low 0.992 | locus YER155C, strain BEM2, active compounds read low 1.01 | locus YER167W, strain BCK2, active compounds read low 1.03 | locus YFR010W, strain ubp6, active compounds read low 0.989 | locus YGL078C, strain dbp3, active compounds read low 0.984 | locus YGL086W, strain mad1, active compounds read low 1.03 | locus YGL167C, strain pmr1, active compounds read low 0.984 | locus YGL173C, strain kem1, active compounds read low 0.983 | locus YGL227W, strain vid30, active compounds read low 0.998 | locus YGL240W, strain doc1, active compounds read low 1.03 | locus YGL248W, strain PDE1, active compounds read low 1.01 | locus YGL253W, strain hxk2, active compounds read low 0.993 | locus YGR078C, strain PAC10, active compounds read low 0.987 | locus YGR135W, strain pre9, active compounds read low 0.961 | locus YGR229C, strain SMI1, active compounds read low 0.999 | locus YGR252W, strain gcn5, active compounds read low 1.06 | locus YHR013C, strain ard1, active compounds read low 0.988 | locus YHR027C, strain rpn1, active compounds read low 1 | locus YHR030C, strain SLT2, active compounds read low 1.01 and 0.973 | locus YHR079C, strain IRE1 (second series), active compounds read low 1.01 | locus YHR079C, strain IRE1, active compounds read low 0.984 | locus YHR094C, strain hxt1, active compounds read low 0.999 | locus YHR129C, strain ARP1, active compounds read low 1.01 | locus YHR142W, strain chs7, active compounds read low 0.972 | locus YHR200W, strain rpn10, active compounds read low 1 | locus YIL066C, strain RNR3, active compounds read low 1.02 | locus YIL073C, strain SPO22, active compounds read low 1.06 | locus YIL125W, strain kgd1, active compounds read low 0.99 | locus YIR030C, strain dcg1, active compounds read low 0.999 | locus YJL092W, strain hpr5, active compounds read low 0.999 | locus YJL095W, strain BCK1 (second series), active compounds read low 0.991 | locus YJL095W, strain BCK1, active compounds read low 0.996 and 0.98 | locus YJL115W, strain asf1, active compounds read low 1 | locus YJL129C, strain trk1, active compounds read low 1.03 | locus YJL134W, strain LCB3, active compounds read low 1 | locus YJL154C, strain vps35, active compounds read low 0.988 | locus YJL164C, strain tpk1, active compounds read low 0.996 | locus YJL166W, strain qcr8, active compounds read low 0.981 | locus YJL168C, strain set2, active compounds read low 1.01 | locus YJL187C, strain SWE1 (second series), active compounds read low 1 | locus YJR043C, strain POL32, active compounds read low 1.03 | locus YJR066W, strain TOR1, active compounds read low 0.977

— PubChem BioAssay AID1159580 (chemical genetic matrix, 2015)
